PubChem BioAssay (NCATS)
Records with an inconclusive call do not appear. Calls of active or inactive are those of the source. Calls come from the whole dose curve; as a rule, active = well fitted cell-killing curve with a large enough effect; inconclusive = small, poorly fitted or top-dose-only effect, or effect the other way; inactive = flat fitted curve, though single readings scatter.

Tests used:
Test in all cases: Primary qHTS to identify gynecologic anti-cancer compounds using libraries of approved drugs and bioactive compounds (AID 1345084); note: nearly all actives have a fitted effect of over 55% in size
Hek293T = conditions: Gynecologic cancer cell panel viability, ATPlite luminescence, 48 h, control line for the selectivity index; series mostly up to 57.5 µM
Summary of the method: (§1)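 Luminescence from the ATPlite ATP-monitoring reagent indicates viable cell number; lower signal means cytotoxicity. Cells received compound 16 h after seeding and were exposed for 48 h across five concentrations.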

JEG-3 = conditions: Gynecologic cancer cell panel viability, ATPlite luminescence, 48 h; series mostly up to 57.5 µM
Summary of the method: as §1

OV90 = conditions: Gynecologic cancer cell panel viability, ATPlite luminescence, 48 h; series mostly up to 57.5 µM
Summary of the method: as §1

PA-1 = conditions: Gynecologic cancer cell panel viability, ATPlite luminescence, 48 h; series mostly up to 57.5 µM
Summary of the method: as §1

SKOV3 = conditions: Gynecologic cancer cell panel viability, ATPlite luminescence, 48 h; series mostly up to 57.5 µM
Summary of the method: as §1

Tov-21-G = conditions: Gynecologic cancer cell panel viability, ATPlite luminescence, 48 h; series mostly up to 57.5 µM
Summary of the method: as §1

Tov112D = conditions: Gynecologic cancer cell panel viability, ATPlite luminescence, 48 h; series mostly up to 57.5 µM
Summary of the method: as §1
% is set by controls: 0 for no effect and ±100 for the full control effect.

Nc1ncnc2c1ncn2[C@H]1CCCO1
inactive: Potency (Hek293T) | Potency (JEG-3) | Potency (OV90) | Potency (PA-1) | Potency (SKOV3) | Potency (Tov-21-G) | Potency (Tov112D)

CNC(=O)c1ccc2cc([C@@]3(O)CCn4cncc43)ccc2c1
inactive: Potency (Hek293T) | Potency (JEG-3) | Potency (OV90) | Potency (PA-1) | Potency (SKOV3) | Potency (Tov-21-G) | Potency (Tov112D)

CC(C)(O)c1ccc2c(c1)C(O)CC1C(C)(C(=O)O)CCCC21C (configuration not stated)
inactive: Potency (Hek293T) | Potency (JEG-3) | Potency (OV90) | Potency (PA-1) | Potency (SKOV3) | Potency (Tov-21-G) | Potency (Tov112D)

CC1=CC(=O)C2C(C)(C)CCCC2(C)C12CCC1(COC(=O)C1)O2 (configuration not stated)
inactive: Potency (Hek293T) | Potency (JEG-3) | Potency (OV90) | Potency (PA-1) | Potency (SKOV3) | Potency (Tov-21-G) | Potency (Tov112D)

CC(c1c[nH]c2ccccc12)C(O)C(=O)O (configuration not stated)
inactive: Potency (Hek293T) | Potency (JEG-3) | Potency (OV90) | Potency (PA-1) | Potency (SKOV3) | Potency (Tov-21-G) | Potency (Tov112D)

COc1c2c(c(C)c3c1C(=O)OC3)OC1(C)CC(O)C3(O)C(C)(C)OC(=O)CCC3(C)C1C2 (configuration not stated)
inactive: Potency (Hek293T) | Potency (JEG-3) | Potency (OV90) | Potency (PA-1) | Potency (SKOV3) | Potency (Tov-21-G) | Potency (Tov112D)

O=C(/C=C/c1ccc(O)cc1)OCC1=CC2OC(=O)C3=CO[C@@H](O[C@@H]4O[C@H](CO)[C@@H](O)[C@H](O)[C@H]4O)[C@H]1[C@@H]32 (some centres not stated)
inactive: Potency (Hek293T) | Potency (JEG-3) | Potency (OV90) | Potency (PA-1) | Potency (SKOV3) | Potency (Tov-21-G) | Potency (Tov112D)

OC[C@H]1O[C@@H](Oc2cc(O)cc(-c3cc4ccc(O)cc4o3)c2)[C@H](O)[C@@H](O)[C@@H]1O
inactive: Potency (Hek293T) | Potency (JEG-3) | Potency (OV90) | Potency (PA-1) | Potency (SKOV3) | Potency (Tov-21-G) | Potency (Tov112D)

C[C@@H]1O[C@@H](O[C@H]2[C@H](O[C@H]3[C@H](O[C@H]4CC[C@@]5(C)C(CC[C@]6(C)C5CC=C5[C@@H]7CC(C)(C(=O)O)C[C@@H](O)[C@]7(C)CC[C@]56C)[C@@]4(C)CO)O[C@H](C(=O)O)[C@@H](O)[C@@H]3O)O[C@H](CO)[C@H](O)[C@@H]2O)[C@H](O)[C@H](O)[C@H]1O (some centres not stated)
inactive: activity change, negative = cytotoxicity (Hek293T) -2.11% [at 11.6 µM] | activity change, negative = cytotoxicity (JEG-3) -9.71% [at 11.6 µM] | activity change, negative = cytotoxicity (OV90) 0.848% [at 11.6 µM] | activity change, negative = cytotoxicity (PA-1) 3.43% [at 11.6 µM] | activity change, negative = cytotoxicity (SKOV3) 5.26% [at 11.6 µM] | activity change, negative = cytotoxicity (Tov-21-G) 6.81% [at 11.6 µM] | activity change, negative = cytotoxicity (Tov112D) 9.62% [at 11.6 µM]

C[C@@H]1CCC2C(C)(C)[C@H](O)CC[C@]2(C)[C@@]12Cc1c(O)cc3c(c1O2)CN(CCO)C3=O (some centres not stated)
inactive: Potency (Hek293T) | Potency (JEG-3) | Potency (OV90) | Potency (PA-1) | Potency (SKOV3) | Potency (Tov-21-G) | Potency (Tov112D)

CCOC(=O)[C@H](CCc1ccccc1)CC1(C(=O)N[C@H]2CCc3ccccc3N(CC(=O)O)C2=O)CCCC1
inactive: Potency (Hek293T) | Potency (JEG-3) | Potency (OV90) | Potency (PA-1) | Potency (SKOV3) | Potency (Tov-21-G) | Potency (Tov112D)

CC(C)(OC1OC(CO)C(O)C(O)C1O)C1CCC(O)(CO)C2CC(O)C(C)(O)C2C1 (configuration not stated)
inactive: Potency (Hek293T) | Potency (JEG-3) | Potency (OV90) | Potency (PA-1) | Potency (SKOV3) | Potency (Tov-21-G) | Potency (Tov112D)

C=C1CC2(C(=O)O)CC1CCC2C1(C)CCCC2(C)C(=O)OC(O)C21 (configuration not stated)
inactive: Potency (Hek293T) | Potency (JEG-3) | Potency (OV90) | Potency (PA-1) | Potency (SKOV3) | Potency (Tov-21-G) | Potency (Tov112D)

COC(=O)C12C(=O)C(C)=C(O)C1(C)C(C)=CC1C34CCC(OC3=O)C(C)(C)C4CCC12C (configuration not stated)
inactive: Potency (Hek293T) | Potency (JEG-3) | Potency (OV90) | Potency (PA-1) | Potency (SKOV3) | Potency (Tov-21-G) | Potency (Tov112D)

C[C@@H]1C(=O)O[C@H]2[C@H]1CC[C@@]1(C)C(=O)C=C[C@](C)(O)[C@H]21
inactive: Potency (Hek293T) | Potency (JEG-3) | Potency (OV90) | Potency (PA-1) | Potency (SKOV3) | Potency (Tov-21-G) | Potency (Tov112D)

CC12CCC3C(C)(C)C(O)CCC3(C)C1Cc1c(oc(C(=O)O)cc1=O)O2 (configuration not stated)
inactive: Potency (Hek293T) | Potency (JEG-3) | Potency (OV90) | Potency (PA-1) | Potency (SKOV3) | Potency (Tov-21-G) | Potency (Tov112D)

CC1(C)O[C@@]2(C)CC[C@@H]1C[C@@H]2OC1OC(CO)C(O)C(O)C1O (some centres not stated)
inactive: Potency (Hek293T) | Potency (JEG-3) | Potency (OV90) | Potency (PA-1) | Potency (SKOV3) | Potency (Tov-21-G) | Potency (Tov112D)

C=C1[C@@H]2CC[C@@]3(C)[C@H](c4ccoc4)OC(=O)C[C@]13O[C@H]1CC(=O)C(C)(C)[C@H](CC(=O)OC)[C@]12C
inactive: Potency (Hek293T) | Potency (JEG-3) | Potency (OV90) | Potency (PA-1) | Potency (SKOV3) | Potency (Tov-21-G) | Potency (Tov112D)

CO[C@@H](Cc1ccc(OCCc2nc(-c3ccccc3)oc2C)c2ccsc12)C(=O)O
inactive: Potency (Hek293T) | Potency (JEG-3) | Potency (OV90) | Potency (PA-1) | Potency (SKOV3) | Potency (Tov-21-G) | Potency (Tov112D)

CN1C(=O)N[C@@H](Cc2c[nH]c3c(Cl)cccc23)C1=O
inactive: Potency (Hek293T) | Potency (JEG-3) | Potency (OV90) | Potency (PA-1) | Potency (SKOV3) | Potency (Tov-21-G) | Potency (Tov112D)

C[C@H](NCc1ccc(OCc2ccccc2F)cc1)C(N)=O
inactive: Potency (Hek293T) | Potency (JEG-3) | Potency (OV90) | Potency (PA-1) | Potency (SKOV3) | Potency (Tov-21-G) | Potency (Tov112D)
